An excerpt weighted towards active compounds, which were near 2.2% of everything screened.
Vaccinia Venus = vaccinia inhibition (Venus reporter); Vaccinia virus Venus reporter expression, fluorescence; Potency, µM (top dose mostly 36.5 µM), inactives show top-dose activity change, negative = inhibition, hits mostly inhibitors; actives 0.46% (n = 330,000); AID 720580; calls by dose curve; tested in A549 cells; also: nearly all actives have a fitted effect of over 30% in size
FMDV antiviral = antivirals against foot and mouth disease virus | FMDV antiviral cell-based qHTS | Potency, µM (top dose mostly 57.9 µM), for inactives: at the top dose activity change, negative = inhibition, most hits filed as inhibitors | actives 1.2% (n = 410,000) | AID 1159524; calls by dose curve; tested in HEK293T cells; also: read-out not given here; nearly all actives have a fitted effect of over 45% in size
Giardia FBPA inh = inhibitors of Giardia lamblia fructose-1,6-bisphosphate aldolase; A8B2U2; Potency, µM (doses to about 59.6 µM), for the others: at the highest dose activity, negative = inhibition, usual class: inhibitors; purified Giardia FBPA; actives 0.71% (n = 290,000); AID 2451; active = well fitted inhibition curve with a large enough effect; inconclusive = small, poorly fitted or top-dose-only effect, or effect the other way; also: nearly all actives have a fitted effect of over 55% in size
Target sequence (A8B2U2 whole entry, looked up): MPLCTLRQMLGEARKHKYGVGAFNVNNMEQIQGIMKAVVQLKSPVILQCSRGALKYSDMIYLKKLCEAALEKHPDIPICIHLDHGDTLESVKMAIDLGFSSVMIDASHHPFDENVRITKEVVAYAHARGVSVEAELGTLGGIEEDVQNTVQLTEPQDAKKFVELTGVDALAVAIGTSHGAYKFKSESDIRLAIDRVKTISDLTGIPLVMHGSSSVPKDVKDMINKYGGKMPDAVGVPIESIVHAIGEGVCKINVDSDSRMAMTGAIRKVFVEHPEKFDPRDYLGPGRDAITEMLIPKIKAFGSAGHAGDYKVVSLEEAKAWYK
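40 nM FBPA preincubated 10 min at RT with compound (up to 57.5 uM final), then substrate plus GAPDH/TPI/NAD/arsenate coupling and diaphorase/resazurin added. Fluorescence read after 20 min at RT, 525/598 nm.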
VACV mCherry inh = vaccinia inhibition (mCherry reporter) | actives 0.63% (n = 310,000) | Potency, µM (titrated, usually from 36.5 µM), without a hit: at the top dose activity change, negative = inhibition, usual class: inhibitors | Vaccinia virus mCherry reporter infection, fluorescence; calls by dose curve; tested in A549 cells; also: nearly all actives have a fitted effect of over 35% in size
* = called active by the depositor; i = inactive; u = inconclusive; x = no result given; [ ] = another dose, or the depositor's remark. % is scaled to controls: 0 for no effect and ±100 for the full control effect; potency is read from the fitted curve at half-maximal effect.

SMILES | Vaccinia Venus | FMDV antiviral | Giardia FBPA inh | VACV mCherry inh
COc1ccc(C2C(O)C(c3c[nH]c4ccccc34)=NN2C(=O)CCl)cc1 (configuration not stated) | u | 18µM* | -11% | u
COc1cccc(/C=N/Nc2nc(Nc3ccc([N+](=O)[O-])cc3)nc(N3CCCC3)n2)c1O | -28% | -7% | -16% | 4µM*
NC(=S)N/N=C/c1cc([N+](=O)[O-])ccc1Cl | 2.2µM* | -22% | -19% | u
CCOc1ccc(CCNC(=O)C2CCN(C(=O)N3CC(CC)Oc4ccc(C)cc43)CC2)cc1 (configuration not stated) | -22% | 28µM* | x | -15%
C=CCNC(=S)N1CCC(Cc2ccccc2)CC1 | -6% | -9% | u | i
O=C(CCl)NCCCCCCCCCNC(=O)CCl | 5.6µM* | -22% | 5% | 14µM*
CCOC(=O)CN=C1CC(C)(C)CC2=C1Sc1ncnc(N(C)C)c1N2 | -1% | 12% | 2.5µM* | -11%
CC1(C)OC(=O)C2(Cc3ccc(Cl)cc3N3CCCC32)C(=O)O1 (configuration not stated) | 11% | x | x | 26%
c1cc2c(cc1Cc1cncc(Cc3ccc4c(c3)OCO4)c1)OCO2 | -13% | x | x | -18%
Cc1cccc(-c2nnc(NC(=O)c3ccc(Cl)cc3)o2)c1 | x | 3% | 26% | x
COc1ccc(O)c(/C=N/n2c(-c3ccco3)csc2=Nc2cccnc2)c1 | -15% | u | 1% | -27%
CCN(C(=O)c1cnc(N2CCN(c3ncccn3)CC2)c2ccccc12)c1cccc(Cl)c1 | u | 20µM* | -17% | u
CN1C(=O)/C(=C/c2cccc([N+](=O)[O-])c2)C(=O)N1c1ccccc1 | -8% | 32µM* | -10% | -10%
Cc1nnnn1/C(=C\c1ccccc1)C(=O)OCC(=O)NC1CCCCC1 | u | 8.9µM* | x | u
CN1CC(=O)NC1=N | 16% | 3% | x | 4%
O=C(N/N=C/c1c[nH]c2ccccc12)c1sc2ccccc2c1Cl | -7% | 60% | -6% | i
O=C1c2cccc3c([N+](=O)[O-])ccc(c23)C(=O)N1c1nccs1 | x | 35µM* | -15% | x
CCN(CC)C(=O)[C@H]1C[C@H](CC(=O)NCCCN(C)C)C(=O)N2CCc3c([nH]c4ccc(Cl)cc34)[C@]12C | u | -5% | x | i
Oc1ccc(NCc2cccc(OCc3ccc(F)cc3)c2)cc1 | -20% | 4% | 18µM* | u
Cc1cccc(C)c1OCC(O)CN1CCC(CN2C(=O)c3cccc4cccc(c34)C2=O)CC1 (configuration not stated) | -11% | 22µM* | 2% | -17%
CCN1CCN(Cc2ccc(NC(=O)c3cc(NC(=O)c4ccc5n[nH]nc5c4)cc(OC)c3)cc2C(F)(F)F)CC1 | -1% | -11% | 4% | i
CC1(C)N=C(N)N=C(N)N1c1cccc(CC(=O)Nc2ccccc2)c1 | u | -1% | x | -26%
Cc1ccc(O)c(CNc2cnc3ccccc3c2)c1 | -24% | 2% | 11% | 13µM*
COc1cccc(OC)c1C(=O)NCCc1ccccc1 | x | -24% | x | x
O=C(NCCc1cccnc1)c1cnn(-c2ncc3c(n2)-c2ccccc2CC3)c1C1CC1 | -10% | 7% | x | -24%
SMILES | Vaccinia Venus | FMDV antiviral | Giardia FBPA inh | VACV mCherry inh
COc1ccc(-c2cc(=O)c3c(O)cc(O)c(-c4cc(-c5cc(=O)c6c(O)cc(OC)cc6o5)ccc4OC)c3o2)cc1 | x | x | 0% | x
Cc1nc2c(O)cccc2cc1CO | -9% | -4% | 20µM* | i
CN(C)c1ccc(/C=C2\C=Cc3cc([N+](=O)[O-])ccc32)cc1 | 30% | x | x | -11%
Oc1ccc(N=Nc2ccc3c(c2)OCCO3)c2ncccc12 | x | 4µM* | 15% | x
COc1ccc2c(c1)OC(C)CN(CCNC(=O)c1csc(-c3cccs3)n1)C2 (configuration not stated) | 14% | -3% | x | -6%
Cc1c(C(=O)N2CCCC(c3ccccc3)C2)sc2ncnc(NCCc3ccccn3)c12 (configuration not stated) | 2% | -12% | x | -14%
COc1ccc(N2C(=O)C3CC(C)=C(C)CC3C2=O)c(OC)c1 (configuration not stated) | x | -22% | 6% | x
CN(C)c1ccc(/C=N/NC(=O)C[n+]2ccccc2)cc1 | -1% | 2.8µM* | x | -13%
CCOC(=O)[C@]12Cc3cc(Cl)ccc3[C@H]1N(C)C(=O)c1ccccc12 | 1% | u | x | -14%
CCOC(=O)[C@]12Cc3cc(OC)ccc3[C@H]1N(C1CCCCC1)C(=O)c1ccccc12 | u | 8.9µM* | x | u
COc1ccc2c(c1)c(C(=O)N/N=C/c1cccc(Br)c1)c(C)n2C | -24% | -21% | 20µM* | -12%
COc1ccc(CCNc2ncnc3sccc23)cc1OC | -18% | 28µM* | -1% | -13%
C=C1C=C(C(F)F)n2ncc(C(=O)NCc3ccc(Cl)cc3Cl)c2N1 | -13% | x | x | -21%
CC1Cc2ccccc2C[N+]1(C)CC(=O)c1ccc(I)cc1 (configuration not stated) | 10% | x | x | 46%
CCCCCc1c(-c2cccc(Cl)c2)ncn1CCc1ccccc1OC | 0% | -27% | x | 1%
O=C(NCc1ccccc1)C(c1ccc(-c2ccccc2)cc1)N1CCN(C(=O)C2CCCO2)CC1 (configuration not stated) | u | -15% | x | 2.8µM*
CCOC(=O)COc1ccc(Br)cc1/C=C\c1[nH]c(=O)[nH]c(=O)c1[N+](=O)[O-] | -23% | 35µM* | 12% | -5%
Cc1nn2c(=O)cc(COC(=O)c3ccc(NC(=O)c4ccc(C(C)(C)C)cc4)cc3)nc2s1 | -20% | 12% | x | -7%
CCCN1C(=O)/C(=C/c2nc3ccccc3c(=O)[nH]2)c2ccccc21 | -7% | 0% | 5% | -11%
OC(c1ccccc1)c1ccncc1 (configuration not stated) | 1% | 3% | x | i
Cc1ncc2c(c1CNC(=O)/C=C/c1cccs1)CCN(C(=O)C1CC(=O)OC13CCCCC3)C2 (configuration not stated) | 9% | -1% | x | -13%
Cc1c(C)n(CCc2ccccc2)c2ncnc(NCCCN(C)C)c12 | u | -23% | 5% | 7.1µM*
CCCCc1ccc(NC(=O)N2CCN(c3cc(C)nc4ccccc34)CC2)c(C)c1 | x | 35µM* | 6% | x
O=C(NCCc1ccccc1Cl)c1ccc2c(c1)nc1n2CCCCC1 | -17% | 25µM* | x | -17%
O=C(CCS(=O)(=O)c1nc(-c2cccs2)cc(C(F)(F)F)n1)Nc1ccc(Br)cc1 | -16%[7.34 µM] | 40µM* | x | -12%[7.34 µM]
Cn1c(NCC(O)c2ccccc2)nc2c1c(=O)n(Cc1ccc(Cl)c(Cl)c1)c(=O)n2C (configuration not stated) | 10µM* | 14µM* | x | x
O=C(/C=C/c1cccnc1)/C=C/c1cccnc1 | x | 11µM* | -1% | x
CN1CCN(C2=C(Cl)C(=O)c3ccccc3C2=O)CC1 | 10µM* | 32µM* | x | u
N#CCSc1nnc(-c2ccc3c(c2)OCO3)o1 | u | 42% | 3% | 11µM*
